Targets with a hit are over-represented here; the source holds about 8,800 in all. About 0.5% of all pairs of compound and target were hits. A number with no mark means an inactive call.
What was measured:
Test in all cases: log2 fold change, soluble protein after heating vs DMSO (PISA); higher = thermal stabilisation; K562 lysate, 10 uM; active = over 0.2 and 3.5 SD of the protein, either way, in both replicates (recomputed)
alvocidib = compound: CN1CC[C@H](c2c(O)cc(O)c3c(=O)cc(-c4ccccc4Cl)oc23)[C@H](O)C1 [alvocidib]
Outline: (§1)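 Log-two fold change in thermal stability relative to solvent controls is reported from duplicates. For each sample, crude K562 extract from dounce-homogenised pellets in PBS pH 7.4 with 1 mM MgCl2, at 1 mg/mL protein, was treated with 10 μM compound for 30 min. Aliquots heated for 3 min across 48°C-58°C were pooled, brought to 0.5% NP-40 at 4°C and cleared at 21,000xg for 90 min. The supernatant was quantified by TMTpro 16plex LC-MS/MS with channel sums equalised.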

Tubastatin A = compound: CN1CCc2c(c3ccccc3n2Cc2ccc(C(=O)NO)cc2)C1 [Tubastatin A]
Outline: as §1

[1] = compound: CNC(=O)C1=CC=CC=C1NC2=NC(=NC=C2Cl)NC3=C(C=C(C=C3)N4CCOCC4)OC
Outline: as §1

defactinib = compound: CNC(=O)c1ccc(Nc2ncc(C(F)(F)F)c(NCc3nccnc3N(C)S(C)(=O)=O)n2)cc1 [defactinib]
Outline: as §1

[2] = compound: CNc1nc(-c2ccc3c(N)n[nH]c3c2)cc(N2C[C@@H](C(=O)NC3CCCCC3)CC[C@H]2C)n1
Outline: as §1

encorafenib = compound: COC(=O)N[C@@H](C)CNc1nccc(-c2cn(C(C)C)nc2-c2cc(Cl)cc(NS(C)(=O)=O)c2F)n1 [encorafenib]
Outline: as §1

[3] = compound: COC(=O)[C@H](CCSC)NC(=O)C1=C(C=C(C=C1)NC[C@H](CS)N)C2=CC=CC=C2
Outline: as §1

alisertib = compound: COc1cc(Nc2ncc3c(n2)-c2ccc(Cl)cc2C(c2c(F)cccc2OC)=NC3)ccc1C(=O)O [alisertib]
Outline: as §1

[4] = compound: COc1cc2nc(-c3cc(F)ccc3O)nc(N[C@@H]3CNC[C@H]3C(C)(C)O)c2cc1OC
Outline: as §1

gefitinib = compound: COc1cc2ncnc(Nc3ccc(F)c(Cl)c3)c2cc1OCCCN1CCOCC1 [gefitinib]
Outline: as §1

lapatinib = compound: CS(=O)(=O)CCNCc1ccc(-c2ccc3ncnc(Nc4ccc(OCc5cccc(F)c5)c(Cl)c4)c3c2)o1 [lapatinib]
Outline: as §1

pictilisib = compound: CS(=O)(=O)N1CCN(Cc2cc3nc(-c4cccc5[nH]ncc45)nc(N4CCOCC4)c3s2)CC1 [pictilisib]
Outline: as §1

crizotinib = compound: C[C@@H](Oc1cc(-c2cnn(C3CCNCC3)c2)cnc1N)c1c(Cl)ccc(F)c1Cl [crizotinib]
Outline: as §1

[5] = compound: C[C@H](C1=CC=C(C=C1)C(=O)NC2=C3C=CNC3=NC=C2)N
Outline: as §1

duvelisib = compound: C[C@H](Nc1ncnc2nc[nH]c12)c1cc2cccc(Cl)c2c(=O)n1-c1ccccc1 [duvelisib]
Outline: as §1

gandotinib = compound: Cc1cc(Nc2cc(CN3CCOCC3)c3nc(C)c(Cc4ccc(Cl)cc4F)n3n2)n[nH]1 [gandotinib]
Outline: as §1

tozasertib = compound: Cc1cc(Nc2cc(N3CCN(C)CC3)nc(Sc3ccc(NC(=O)C4CC4)cc3)n2)n[nH]1 [tozasertib]
Outline: as §1

doramapimod = compound: Cc1ccc(-n2nc(C(C)(C)C)cc2NC(=O)Nc2ccc(OCCN3CCOCC3)c3ccccc23)cc1 [doramapimod]
Outline: as §1

bafetinib = compound: Cc1ccc(NC(=O)c2ccc(CN3CC[C@H](N(C)C)C3)c(C(F)(F)F)c2)cc1Nc1nccc(-c2cncnc2)n1 [bafetinib]
Outline: as §1

[6] = compound: Cc1cccc(CC(=O)N2CCc3c2ccc(-c2cn(C)c4ncnc(N)c24)c3F)n1
Outline: as §1

UniProt P01116, sequence (P01116 whole entry, looked up): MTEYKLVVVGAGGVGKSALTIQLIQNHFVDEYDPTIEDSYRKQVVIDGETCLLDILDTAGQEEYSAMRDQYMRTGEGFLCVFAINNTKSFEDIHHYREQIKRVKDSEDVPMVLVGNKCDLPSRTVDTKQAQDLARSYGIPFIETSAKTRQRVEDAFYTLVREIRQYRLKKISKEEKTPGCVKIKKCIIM
UniProt Q9HD34, sequence (Q9HD34 whole entry, looked up): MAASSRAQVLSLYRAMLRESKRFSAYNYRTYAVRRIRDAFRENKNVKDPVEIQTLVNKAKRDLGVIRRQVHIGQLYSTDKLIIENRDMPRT
UniProt Q9Y4K4, sequence (Q9Y4K4 whole entry, looked up): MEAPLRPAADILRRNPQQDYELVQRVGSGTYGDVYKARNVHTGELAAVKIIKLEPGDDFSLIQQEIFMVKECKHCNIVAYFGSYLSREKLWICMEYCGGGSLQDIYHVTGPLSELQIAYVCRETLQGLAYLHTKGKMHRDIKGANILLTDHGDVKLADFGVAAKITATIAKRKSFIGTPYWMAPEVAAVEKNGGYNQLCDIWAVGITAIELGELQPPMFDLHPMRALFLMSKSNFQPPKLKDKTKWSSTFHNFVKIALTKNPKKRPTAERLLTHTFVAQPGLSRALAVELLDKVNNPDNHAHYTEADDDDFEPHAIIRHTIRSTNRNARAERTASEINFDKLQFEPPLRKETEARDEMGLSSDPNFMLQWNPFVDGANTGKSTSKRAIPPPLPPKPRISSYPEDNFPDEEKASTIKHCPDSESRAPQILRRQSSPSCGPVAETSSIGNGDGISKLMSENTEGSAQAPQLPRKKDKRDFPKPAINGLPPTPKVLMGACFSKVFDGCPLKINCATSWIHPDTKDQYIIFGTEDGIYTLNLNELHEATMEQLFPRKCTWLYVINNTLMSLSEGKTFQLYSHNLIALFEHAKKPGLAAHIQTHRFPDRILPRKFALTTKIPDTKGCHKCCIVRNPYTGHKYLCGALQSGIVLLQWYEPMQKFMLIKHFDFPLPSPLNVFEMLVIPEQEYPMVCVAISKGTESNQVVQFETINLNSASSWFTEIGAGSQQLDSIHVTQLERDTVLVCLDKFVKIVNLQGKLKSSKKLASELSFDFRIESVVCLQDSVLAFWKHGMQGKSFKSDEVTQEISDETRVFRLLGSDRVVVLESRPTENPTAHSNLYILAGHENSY
UniProt Q16539, sequence (Q16539 whole entry, looked up): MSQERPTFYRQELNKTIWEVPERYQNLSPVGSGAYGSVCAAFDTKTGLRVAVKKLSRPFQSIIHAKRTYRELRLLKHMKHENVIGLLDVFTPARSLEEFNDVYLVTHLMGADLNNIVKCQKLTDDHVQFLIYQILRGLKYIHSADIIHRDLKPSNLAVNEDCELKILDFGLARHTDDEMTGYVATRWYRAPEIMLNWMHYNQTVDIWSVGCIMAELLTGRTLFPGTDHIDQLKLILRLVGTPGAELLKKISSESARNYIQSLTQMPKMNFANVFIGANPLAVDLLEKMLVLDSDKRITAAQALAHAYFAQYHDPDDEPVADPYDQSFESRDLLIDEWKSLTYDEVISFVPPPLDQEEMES
UniProt Q8N4C8, sequence (Q8N4C8 whole entry, looked up): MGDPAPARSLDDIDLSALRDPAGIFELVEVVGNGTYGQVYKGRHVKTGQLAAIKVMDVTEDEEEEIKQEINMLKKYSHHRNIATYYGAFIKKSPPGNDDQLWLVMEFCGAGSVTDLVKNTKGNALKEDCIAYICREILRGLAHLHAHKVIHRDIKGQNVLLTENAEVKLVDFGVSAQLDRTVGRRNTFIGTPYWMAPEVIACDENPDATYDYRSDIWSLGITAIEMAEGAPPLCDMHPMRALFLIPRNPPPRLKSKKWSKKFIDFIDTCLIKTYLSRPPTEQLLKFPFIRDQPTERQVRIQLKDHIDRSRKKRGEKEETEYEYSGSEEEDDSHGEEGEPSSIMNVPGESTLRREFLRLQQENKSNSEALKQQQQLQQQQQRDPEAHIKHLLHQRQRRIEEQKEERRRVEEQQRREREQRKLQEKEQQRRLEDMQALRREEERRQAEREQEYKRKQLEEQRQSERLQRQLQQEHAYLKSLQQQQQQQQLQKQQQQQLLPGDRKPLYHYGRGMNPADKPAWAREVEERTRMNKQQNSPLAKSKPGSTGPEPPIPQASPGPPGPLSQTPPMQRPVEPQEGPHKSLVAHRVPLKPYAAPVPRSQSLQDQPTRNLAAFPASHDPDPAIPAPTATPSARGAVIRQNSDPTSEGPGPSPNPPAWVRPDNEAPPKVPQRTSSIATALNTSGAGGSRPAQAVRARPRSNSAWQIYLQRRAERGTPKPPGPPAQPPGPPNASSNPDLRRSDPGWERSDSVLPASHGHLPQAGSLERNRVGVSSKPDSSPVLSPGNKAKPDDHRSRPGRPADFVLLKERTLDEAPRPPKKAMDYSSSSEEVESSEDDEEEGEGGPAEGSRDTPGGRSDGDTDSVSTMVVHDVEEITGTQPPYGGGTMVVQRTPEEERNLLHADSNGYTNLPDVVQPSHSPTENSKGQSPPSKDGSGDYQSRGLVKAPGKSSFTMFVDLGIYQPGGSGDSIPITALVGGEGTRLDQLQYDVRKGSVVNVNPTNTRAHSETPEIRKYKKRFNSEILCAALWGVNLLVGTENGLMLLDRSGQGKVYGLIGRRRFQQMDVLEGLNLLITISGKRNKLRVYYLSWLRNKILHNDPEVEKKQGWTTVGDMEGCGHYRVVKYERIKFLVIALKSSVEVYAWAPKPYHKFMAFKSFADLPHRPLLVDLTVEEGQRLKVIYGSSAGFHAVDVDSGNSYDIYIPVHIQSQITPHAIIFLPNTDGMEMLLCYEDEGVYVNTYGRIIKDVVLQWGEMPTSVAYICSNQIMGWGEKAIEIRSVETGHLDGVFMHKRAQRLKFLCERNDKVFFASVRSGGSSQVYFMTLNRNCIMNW
UniProt Q8TC05, sequence (Q8TC05 whole entry, looked up): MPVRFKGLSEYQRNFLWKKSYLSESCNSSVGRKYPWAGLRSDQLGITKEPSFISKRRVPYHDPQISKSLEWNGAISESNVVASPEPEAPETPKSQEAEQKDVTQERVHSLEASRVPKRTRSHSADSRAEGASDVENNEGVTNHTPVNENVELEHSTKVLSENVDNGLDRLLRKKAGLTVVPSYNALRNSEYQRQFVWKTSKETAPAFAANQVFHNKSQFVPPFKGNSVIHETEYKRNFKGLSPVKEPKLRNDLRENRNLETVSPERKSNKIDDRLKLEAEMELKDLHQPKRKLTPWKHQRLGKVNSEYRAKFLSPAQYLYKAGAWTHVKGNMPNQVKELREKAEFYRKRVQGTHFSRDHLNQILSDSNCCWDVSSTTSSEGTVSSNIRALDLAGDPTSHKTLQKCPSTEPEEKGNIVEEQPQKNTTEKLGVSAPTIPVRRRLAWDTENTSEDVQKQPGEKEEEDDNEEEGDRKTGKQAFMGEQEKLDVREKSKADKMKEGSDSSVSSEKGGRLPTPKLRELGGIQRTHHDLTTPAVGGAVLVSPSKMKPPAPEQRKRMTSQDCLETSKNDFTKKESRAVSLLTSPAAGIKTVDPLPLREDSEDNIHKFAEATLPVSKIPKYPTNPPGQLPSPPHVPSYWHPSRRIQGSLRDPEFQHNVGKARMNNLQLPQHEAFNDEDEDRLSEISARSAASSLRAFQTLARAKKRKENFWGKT
UniProt Q00987, sequence (Q00987 whole entry, looked up): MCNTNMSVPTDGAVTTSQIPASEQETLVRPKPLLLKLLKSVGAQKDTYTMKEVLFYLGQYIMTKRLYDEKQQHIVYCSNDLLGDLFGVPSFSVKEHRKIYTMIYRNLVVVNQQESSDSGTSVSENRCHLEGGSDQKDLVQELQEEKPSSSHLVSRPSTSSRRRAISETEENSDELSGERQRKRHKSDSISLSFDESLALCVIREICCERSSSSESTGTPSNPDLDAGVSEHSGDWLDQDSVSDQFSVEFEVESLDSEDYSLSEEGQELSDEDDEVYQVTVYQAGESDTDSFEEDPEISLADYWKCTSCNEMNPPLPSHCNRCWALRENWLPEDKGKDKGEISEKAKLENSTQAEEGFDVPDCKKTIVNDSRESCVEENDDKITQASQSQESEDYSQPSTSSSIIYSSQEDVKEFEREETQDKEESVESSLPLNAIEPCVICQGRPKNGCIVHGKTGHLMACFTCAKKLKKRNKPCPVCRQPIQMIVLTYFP
UniProt O14733, sequence (O14733 whole entry, looked up): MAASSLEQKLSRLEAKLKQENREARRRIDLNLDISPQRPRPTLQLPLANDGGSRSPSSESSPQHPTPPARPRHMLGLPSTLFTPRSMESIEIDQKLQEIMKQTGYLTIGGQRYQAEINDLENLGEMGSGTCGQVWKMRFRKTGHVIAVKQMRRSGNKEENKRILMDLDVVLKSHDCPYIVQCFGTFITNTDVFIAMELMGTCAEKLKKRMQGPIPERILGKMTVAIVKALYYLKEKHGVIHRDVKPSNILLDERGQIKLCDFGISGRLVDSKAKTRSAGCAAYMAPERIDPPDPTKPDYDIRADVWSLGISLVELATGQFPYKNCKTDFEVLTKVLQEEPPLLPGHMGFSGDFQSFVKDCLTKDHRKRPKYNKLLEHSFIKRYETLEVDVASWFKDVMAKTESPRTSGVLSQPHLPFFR
UniProt P07948, sequence (P07948 whole entry, looked up): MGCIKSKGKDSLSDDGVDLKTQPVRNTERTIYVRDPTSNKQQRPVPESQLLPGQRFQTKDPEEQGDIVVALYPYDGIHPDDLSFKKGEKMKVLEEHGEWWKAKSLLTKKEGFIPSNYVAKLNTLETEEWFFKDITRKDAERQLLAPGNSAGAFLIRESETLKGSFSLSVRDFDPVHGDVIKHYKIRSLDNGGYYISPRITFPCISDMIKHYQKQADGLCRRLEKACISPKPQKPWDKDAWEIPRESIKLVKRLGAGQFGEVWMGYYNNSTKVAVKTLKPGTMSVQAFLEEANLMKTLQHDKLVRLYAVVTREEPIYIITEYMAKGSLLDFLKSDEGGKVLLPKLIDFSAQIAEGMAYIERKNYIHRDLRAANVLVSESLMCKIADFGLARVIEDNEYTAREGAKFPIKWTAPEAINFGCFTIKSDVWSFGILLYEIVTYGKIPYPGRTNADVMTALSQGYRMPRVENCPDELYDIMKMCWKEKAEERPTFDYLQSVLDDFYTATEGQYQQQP

Target	log2 fold change (alvocidib)	log2 fold change (Tubastatin A)	log2 fold change [1]	log2 fold change (defactinib)	log2 fold change [2]	log2 fold change (encorafenib)	log2 fold change [3]	log2 fold change (alisertib)	log2 fold change [4]	log2 fold change (gefitinib)	log2 fold change (lapatinib)	log2 fold change (pictilisib)	log2 fold change (crizotinib)	log2 fold change [5]	log2 fold change (duvelisib)	log2 fold change (gandotinib)	log2 fold change (tozasertib)	log2 fold change (doramapimod)	log2 fold change (bafetinib)	log2 fold change [6]
LYRM4 (UniProt Q9HD34)	0.013	0.068	-0.042	0	0.036	-0.008	0	0.007	0	0.008	-0.036	-0.026	-0.034	0.413 (active)	0.031	-0.095	-0.021	-0.047	0.008	-0.007
KRAS (UniProt P01116)	-0.071	0.059	-0.048	-0.01	-0.005	0.01	0.043	-0.016	-0.042	0.139	0.019		0.017	-0.078	0.001	0.044	-0.013	0.006		0.145
KRI1 (UniProt Q8N9T8)	0.017	-0.113	0.016	0.019	-0.012	0.038	0.009	0.042		-0.106		-0.072	-0.057	0.011	0.036	-0.022	0.014	0.023	0.009	0.045
MAPK14 isoform 2 (UniProt Q16539)	0.154	-0.121	0.299	0.01	-0.041	0.454	0.257	-0.065	-0.004	0.144	-0.008	-0.054	-0.028	0.222	-0.026	-0.086	0.001		0.765	-0.122
MCCC1 (UniProt Q96RQ3)	0.063	-0.036	0.003	-0.002	-0.025	0.012	-0.057	0	0.001	0.017	-0.022	-0.038	-0.004	0.106	0.017	-0.14	-0.019	0.003	-0.048	-0.093
MDM2 isoform 11 (UniProt Q00987)	-0.127	0.15	0.041	0.158								-0.003	0.014	-0.004		0.044		0.009	0.054	-0.158
MRPL30 isoform 2 (UniProt Q8TCC3)	0.419 (active)	0.034	-0.003		-0.002	-0.049	-0.034	-0.033	-0.003	-0.013	0.03	-0.029	-0.094	0.746 (active)	0.068	-0.373 (active)	0.158	0.013	0.043	-0.458 (active)
MRPL27 (UniProt Q9P0M9)	0.082	-0.017	0.016		-0.028	-0.047	0.008	-0.019	0	0.022	0.02	0.017	-0.046	0.658 (active)	0.02	-0.249	0.029	0.011	0.012	-0.076
LYN isoform 2 (UniProt P07948)	0.138	-0.153	0.175		0.014	-0.063	0.301	0.229		0.054			0.049	0.026	-0.357	0.891 (active)	0.126	-0.076		-0.006
MAP4K2 (UniProt Q12851)	0.111	-0.189	-0.02	0.086	0.055	-0.183	-0.234		0.219		-0.164	0.126		0.145	0.077	0.273	0.054	0.035	-0.126	-0.015
MAP4K5 (UniProt Q9Y4K4)	0.045	-0.021	0.068	0.125	-0.006	0.009	-0.191	-0.027	0.189	0.086	-0.035	0.044		0.013	-0.021	0.055	0.152	-0.04	-0.046	0.112
MPDZ (UniProt O75970)	0.028	0.117	0.236	0.053	0.099	-0.091	-0.032	-0.167	-0.114	0.228	0.046		0.127	0.099	-0.003	0.016	0.118	0.053		-0.066
LYN (UniProt P07948)	0.026	-0.046	0.203	0.076	-0.092	-0.01	-0.072	0.171	0.26	-0.006	-0.184	-0.036	0.093	-0.079	-0.042	0.551	0.11	0.026	0.763 (active)	-0.005
MINK1 (UniProt Q8N4C8)	-0.049	-0.137	0.055	0.025	0.109	-0.133	0.022	0.051	-0.003		-0.084	-0.02	-0.149	0.271	0.026	-0.102	0.014	0.24	-0.158	0.249
MAP2K7 isoform 4 (UniProt O14733)	0.023	-0.15	0.023	-0.035	0.036	-0.059	0.177	0.006	-0.009	-0.08	0.004	0.204	-0.05	0.081	-0.048	-0.042	-0.04	0.052	-0.06	0.002
MDM1 (UniProt Q8TC05)	-0.527	0.007	-0.071	-0.126	-0.328	0	-0.12	0.018	-0.031	0.14	-0.004			-1.42 (active)	0.05	0.336	0.083			0.554 (active)

Source: the supplement of paper PMC10849652
